Vif inh – blocks HIV Vif function | inhibition, % at 7.49 µM | hit rate 0.35% among 340,000 | HEK293T cells, Vif self-association by quenched fluorescence, imaging, 24 h | AID 602346; in the data active = inhibition above about 50%, passing the limit was not always enough; inconclusive = no clear call, values can overlap the other calls; inactive = below about 31%
HSF-1 act – increases HSF-1 driven luciferase reporter signal. NIH3T3-HGL HSF-1 luciferase reporter, MG132, 8 h; 100% = twice DMSO control signal. activation, % at 9 µM. hit rate 1.7% among 300,000. AID 504408;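 active = mean replicate activation of at least 50% with a set share of replicates each reaching 50%; inconclusive = only one of those two conditions met; inactive = mean below 50% and too few replicates reaching it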;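 note: 0% = median of the neutral control wells and 100% = twice that signal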
HSF1 inh – HSF1 inhibition. NIH3T3-HGL HSE-luciferase, MG132-induced, luminescence 8 h; active compounds read low. activity change, negative = inhibition, % at 7.5 µM (by protocol). hit rate 0.77% among 300,000. AID 2098;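 active = more than half of replicate wells show activity change below -50%, luminescence cut by over half; inconclusive = some wells, but at most half, below -50%; inactive = no replicate well below -50%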;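 note: luciferase reports HSF-1 transcriptional activity via heat shock element; 0% = median of DMSO wells and -100% = zero luminescence signal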
esBAF inh – inhibitors of esBAF chromatin remodeling in mouse ES cells. reporter increase, % at 12.5 µM. hit rate 2% among 350,000. Bmi1-luciferase knock-in reporter, 24 h; 100% = twice the neutral-well signal; in the data active = activation above about 40%; inconclusive = no clear call, values can overlap the other calls;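 note: 0% = median of the plate's neutral control wells and 100% = double that signal; a rise in the Bmi1 reporter signal indicates esBAF inhibition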
Active calls of the source: *; ? = inconclusive; . = no result given; ! = not active in a repeat. This is a sample that favours compounds with a hit; in the whole collection about 3.4% have one here.

SMILES | Vif inh | HSF-1 act | HSF1 inh | esBAF inh
Cc1cccc(/C=N/NC(=O)CN2CCCCCCC2)c1 | -2 | -82 | -76* | .
O=C(Nc1cccc2ccccc12)c1ccccc1Cl | 4 | 30 | 3 | 8
CCOc1ccccc1N1Cc2cc(C)c(C)cc2C1 | -4 | -2 | -5 | 46*
C[C@@H]1CN([C@H](C)CO)C(=O)c2cc(C#CCN(C)C)cnc2O[C@@H]1CN(C)C(=O)c1cccnc1 | . | . | . | 5
C[C@@H]1CCCCO[C@H](CN(C)C(=O)Cc2ccccc2)[C@H](C)CN([C@@H](C)CO)C(=O)c2cc(NS(=O)(=O)c3ccccc3)ccc2O1 | . | . | . | 8
Cc1ccc(C2CCN(C(=S)NC(C)(C)C)C2)cc1 (centres undefined) | 3 | -75 | -66* | 28
Clc1ccc(-c2csc(N/N=C/c3cccnc3)n2)c(Cl)c1 | -15 | 10 | 4 | .
COc1cccc(-c2ccc3n(c2=O)C[C@@H]2N[C@H]3[C@H](C(=O)N3CCCCC3)[C@H]2CO)c1 | . | . | . | 2
COc1ccc(NC(=O)Nc2ccc3c(c2)CC(=O)N([C@H](C)CO)C[C@@H](C)[C@H](CN(C)S(=O)(=O)c2cccs2)O3)cc1 | . | . | . | 3
c1ccc(OCCCCn2cnc3ccccc32)cc1 | -9 | 10 | 8 | 17
O=C(NCC[C@H]1CC[C@@H](NS(=O)(=O)c2cccc(F)c2)[C@H](CO)O1)C1CC1 | . | . | . | -2
COC(=O)C[C@@H]1CC[C@@H]2[C@H](COc3ccc(NC(=O)Nc4ccc(C#N)cc4)cc3C(=O)N2C)O1 | . | . | . | 1
COc1cccc(S(=O)(=O)N[C@H]2C=C[C@@H](CC(=O)NCc3ccncc3)O[C@@H]2CO)c1 | . | . | . | -8
CC(C)(C)c1ccc(S(=O)(=O)NCC(=O)Nc2ccc(-c3nc4ccccc4s3)cc2)cc1 | -9 | -14 | -4 | 53*
C[C@H]1CN([C@@H](C)CO)C(=O)Cc2cc(NS(C)(=O)=O)ccc2O[C@H]1CN(C)CC1CCCCC1 | . | . | . | -1
Fc1ccc(-n2nnc(-c3ncc[nH]3)n2)cc1 | . | 7 | 2 | .
CN1CCCCc2c1nc1ccccc1c2N (tested in a mixture with another compound) | -7 | 7 | -5 | 2
COc1ccc(S(=O)(=O)Nc2ccc3c(c2)CC(=O)N([C@@H](C)CO)C[C@H](C)[C@@H](CN(C)C(=O)Nc2c(C)noc2C)O3)cc1 | . | . | . | 4
O=C(Nc1cccc2ccccc12)OCc1ccccc1 | 17 | . | . | 61*
Cc1ccc(OCc2cc(C(=O)NCCc3cccnc3)no2)cc1C | 1 | 26 | 17 | 58*
CC1CCCC(NC(=O)c2cccs2)C1C (centres undefined) | 9 | . | . | 43*
CNC(=O)C[C@H]1CC[C@@H]2[C@H](COC[C@H](O)CN2C(=O)c2ccccn2)O1 | . | . | . | 4
Cc1nc2ccc(NC(=O)N(C(C)C)C(C)C)cc2s1 | 2 | -41 | -39 | 44*
O=C(c1cccc(F)c1)N1C[C@@H]2[C@H](c3ccccc31)[C@@H](CO)N2C(=O)c1ccc(F)cc1 | . | . | . | -4
CCOC(=O)c1ccc(NC(=O)Cn2nnc3ccccc32)cc1 | -3 | . | . | 95*
SMILES | Vif inh | HSF-1 act | HSF1 inh | esBAF inh
O=C(Nc1ccccc1)c1ccc(NC(=O)C2CC2)cc1 | 3 | 54* | 27 | 39
C[C@H](CO)N1C[C@H](C)[C@@H](CN(C)C(=O)C2CCOCC2)Oc2cc(C#Cc3ccncc3)ccc2S1(=O)=O | . | . | . | 2
Cc1ccc(N=C2C(=O)Nc3ccccc32)cc1C | 4 | 51* | 9 | 3
CCN1CCN(C(=O)c2ccc3c(c2)N(Cc2ccccc2)C(=O)c2ccccc2S3=O)CC1 (centres undefined) | . | -3 | -4 | -6
Cc1cc(C(=O)Nc2cccc([N+](=O)[O-])c2C)cs1 | 5 | 11 | 5 | 9
CSc1cccc2sc(NC(=O)C3=COCCO3)nc12 | -18 | 28 | 21 | 57*
O=C(NCc1ccco1)c1cc(-c2cccc(Cl)c2)on1 | -7 | 49 | 16 | .
CC(C)NC(=O)N1C[C@H]2[C@@H](c3ccccc31)[C@H](CO)N2C(=O)C1CCCC1 | . | . | . | -3
O=C(O)c1ccccc1Nc1cc(Cl)c2nonc2c1[N+](=O)[O-] | 1 | 13 | 6 | 5
O=C(/C=C/c1ccccc1)NC(=S)Nc1ncccn1 | 0 | 19 | 18 | .
COc1ccc(C(=O)C(OC(=O)c2ccccc2)c2ccccc2)cc1 (centres undefined) | 5 | 13 | 29 | 84*
C[C@H]1CN([C@@H](C)CO)C(=O)c2cc(Br)cnc2O[C@H]1CN(C)S(=O)(=O)c1ccccc1 | . | . | . | 3
COCCN1CCN(C(=O)c2cc(COc3cc(C)ccc3C)on2)CC1 | -2 | 30 | 20 | 73*
CN(C)CC(=O)Nc1ccc2c(c1)[C@H]1C[C@@H](CC(=O)N3CCOCC3)O[C@@H](CO)[C@H]1O2 | . | . | . | -4
O=C(Nc1ccc2c(c1)OCO2)C1CC(c2ccccc2Cl)=NO1 (centres undefined) | 0 | 17 | -11 | 64*
COc1ccc(N2C(=O)CC(Sc3nnnn3-c3ccc(F)cc3)C2=O)cc1 (centres undefined) | 19 | 70* | 40 | -13
CC(C)NC(=O)N(C)C[C@@H]1OCc2ccccc2-c2c(n(C)c3ccccc23)C(=O)N([C@H](C)CO)C[C@@H]1C | . | . | . | 9
C[C@H]1CN([C@@H](C)CO)C(=O)c2cc(NS(=O)(=O)c3ccc(F)cc3)ccc2O[C@@H]1CN(C)S(=O)(=O)c1ccccc1 | . | . | . | 3
O=C(Nc1cccc(Cl)c1)N1CCOCC1 | 5 | -65 | -55* | -10
CSc1nc2sc3c(c2c(=O)n1C)CCCC3 | 0 | 11 | 4 | 45*
OC[C@H]1Nc2ccc(C#Cc3ccc(F)cc3)cc2[C@@H]2[C@H]1CCN2Cc1ccc2c(c1)OCO2 | . | . | . | -8
C/C(CC(=O)Nc1cccc2c1CCCC2)=N\NC(=O)c1cccc2ccccc12 | -7 | 1 | 4 | -1
CC(=O)NCCc1cc2ccc(C)c(C)c2[nH]c1=O | 7 | 22 | 4 | 1
CCOC(=O)c1sc(-c2ccc(OC)cc2)cc1N | . | 46 | 17 | 76*
O=c1[nH]c2ccccc2cc1CN(Cc1cccnc1)S(=O)(=O)c1ccc(Cl)cc1 | 2 | 8 | 0 | -4
Cc1ccc2cc(CCNC(=O)c3cccs3)c(=O)[nH]c2c1C | -9 | 58* | 29 | 59*
CCN1C(=O)C(CC(=O)Nc2ccc(OC)cc2)N(Cc2ccc3c(c2)OCO3)C1=S (centres undefined) | 17 | -83 | -78* | .
Cc1cc(Cl)ccc1OCC(=O)NCc1ccncc1 | -4 | 25 | 4 | 62*
COC(=O)c1cccc(Cn2c(Cl)c(/C=N/Nc3ccccc3C)sc2=O)c1 | 0 | 151* | 155 | -2
